Test [1] has as its system Wnt5a (protein binding on small-molecule microarray). As to the kind of experiment: Wnt5a binders on small-molecule microarray, primary screen, biophysical, 635/667 nm fluorescence (AID 1142).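 Further: fluorescence read at 667 nm with signal to noise per printed feature.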 Conditions: 635 nm fluorescence, higher = more signal.
Test [2] is described as follows: cell viability in Huh7 cells, primary screen, cytotoxicity control for HCV replication inhibitor project, CellTiter-Glo luminescence, basal, 48 h (AID 1143).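 Further: Huh7 hepatoma cells carrying a hepatitis C replication reporter with no stimulus; test concentration not given here.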 Conditions: Huh7 HCV replicon, higher = more signal, called active from +8 up or from −8 down.
Test [3] in a line: P. aeruginosa biofilm formation inhibitors, primary screen, PAO1 strain, BacTiter-Glo luminescence, LB-PBS (AID 1144). The settings on record: 12 h, higher = more signal.
The nature of test [4]: CREB reporter modulators without forskolin, primary screen, cell-based, PC12, CRE-LacZ reporter, unstimulated (AID 1145). The settings on record: no forskolin, luminescence, 4.5 h, higher = more signal, called active from +8 up or from −8 down.
Test [5] is described as follows: CREB reporter modulators under forskolin, primary screen, cell-based, PC12, CRE-LacZ reporter, forskolin-stimulated (AID 1146).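 Further: PC12 cells with 6xCRE LacZ reporter stimulated by forskolin 10 µM; beta-galactosidase reporter signal reflecting CREB driven transcription.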 Conditions: luminescence, 4.5 h, higher = more signal, called active from +8 up or from −8 down.
Test [6] concerns the target Streptavidin (Streptomyces avidinii) (UniProt P22629). As to the kind of experiment: streptavidin binders on small-molecule microarray, primary screen, artefact control for SMM compound annotation, biophysical, 635/667 nm fluorescence (AID 1147).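 Further: signal reflects streptavidin binding to arrayed compounds as a control protein.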 Conditions: streptavidin binding, higher = more signal.
A short description of test [7]: small-molecule binders of probe aInhba, primary screen, biochemical, small-molecule microarray, 635/667 nm fluorescence (AID 1148).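 Further: score merges 667nm spot fluorescence with signal-to-noise for antibody binding to printed compounds.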 Conditions: higher = more signal.
In test [8] the target is Torsin-1A (Homo sapiens) (UniProt O14656). Put plainly: torsin A binders from cell lysate, primary screen, small-molecule microarray, wild-type, 635/667 nm (AID 1149). The settings on record: COS7 hTOR1A-WT lysate, 635 nm fluorescence, higher = more signal.
Torsin-1A (Homo sapiens), sequence (O14656 whole entry, looked up): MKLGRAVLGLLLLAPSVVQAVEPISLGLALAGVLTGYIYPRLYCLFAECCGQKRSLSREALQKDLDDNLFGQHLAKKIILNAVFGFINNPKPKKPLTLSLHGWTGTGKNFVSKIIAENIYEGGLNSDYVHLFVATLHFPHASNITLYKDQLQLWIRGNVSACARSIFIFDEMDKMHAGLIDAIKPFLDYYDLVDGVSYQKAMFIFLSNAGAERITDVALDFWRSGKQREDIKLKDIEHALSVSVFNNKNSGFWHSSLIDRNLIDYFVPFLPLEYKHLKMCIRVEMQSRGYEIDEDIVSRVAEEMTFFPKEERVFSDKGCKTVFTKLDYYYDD
Test [9] shares this target. As to the kind of experiment: small-molecule binders of mutant TOR1A in lysate, primary screen, cell lysate, small-molecule microarray, COS7 lysate, 635/667 nm fluorescence (AID 1150).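 Further: score pools 667 nm emission and signal to noise measuring lysate protein binding.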 The settings on record: COS7 hTOR1A mutant lysate, 635 nm fluorescence, higher = more signal.
The test system of test [10] is Sonic hedgehog protein (Shh). Put plainly: small-molecule binders of Shh protein, primary screen, biochemical, small-molecule microarray, 635/667 nm fluorescence (AID 1151).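 Further: Shh protein binding to compounds spotted on small-molecule microarray slides; score combines spot fluorescence intensity with signal-to-noise across triplicate slides.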 Conditions: small-molecule microarray binding, 635 nm fluorescence; higher = more signal.
Test [11] is described as follows: E. coli DRC41 culture turbidity changes, primary screen, E. coli filamentation inducer project, strain DRC41, OD650, 48 h (AID 1152).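 Further: E. coli MC1000 strain DRC41 lacking acrAB efflux pump and sulA.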 Conditions: E. coli DRC41 (acrAB sulA), higher = more signal, called active from +8 up or from −8 down.
Test [12] is described as follows: small-molecule binders of probe aLefty1, primary screen, biochemical, small-molecule microarray, 635/667 nm fluorescence (AID 1153).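 Further: score merges spot fluorescence with signal-to-noise ratio from the scanned slide images.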 The settings on record: higher = more signal.
The nature of test [13]: PSAC antagonists in infected red cells, primary screen, cell-based, P. falciparum Indochina, OD700, 1 h (AID 1154). Conditions: P. falciparum Indochina infected RBC osmotic lysis, higher = more signal, called active from +8 up or from −8 down.
A short description of test [14]: PSAC antagonists in infected red cells, primary screen, cell-based, P. falciparum Indochina, OD700, 2 h (AID 1155).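 Further: lysis reports solute entry through the parasite surface anion channel PSAC; channel blockers reduce lysis of infected cells.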 The settings on record: P. falciparum Indochina infected erythrocytes, osmotic lysis OD700; higher = more signal, called active from +8 up or from −8 down.
Test [15] is described as follows: osmotic lysis modulators in infected erythrocytes, primary screen, PSAC antagonist project, cell-based, P. falciparum Indochina, OD700, 3 h (AID 1156). The settings on record: higher = more signal, called active from +8 up or from −8 down.
Test [16] can be described thus: PSAC antagonists in infected red cells, primary screen, cell-based, P. falciparum Indochina, OD700, 18 h (AID 1157). Conditions: P. falciparum Indochina infected erythrocytes, osmotic lysis OD700, 18 h; higher = more signal, called active from +8 up or from −8 down.
The nature of test [17]: modulators of S6 phosphorylation in cells, primary screen, cell-based, A549, cytoblot, luminescence, serum-stimulated (AID 1158).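 Further: serum-stimulated A549 lung adenocarcinoma cells; signal is phosphorylated S6 detected by cytoblot immunostaining with HRP secondary.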 The settings on record: A549 phospho-S6 cytoblot, 5 h, higher = more signal.
The target of test [18] is NADPH oxidase 2 (Homo sapiens) (UniProt P04839). As to the kind of experiment: NOX2-dependent H2O2 signal modulators, primary screen, NOX inhibitor project, cell-based, HEK293-NOX2, PMA-stimulated, Amplex Red fluorescence (AID 1159). Further: test concentration not given here. Conditions: 45 min, higher = more signal, called active from +8 up or from −8 down.
NADPH oxidase 2 (Homo sapiens), sequence (P04839 whole entry, looked up): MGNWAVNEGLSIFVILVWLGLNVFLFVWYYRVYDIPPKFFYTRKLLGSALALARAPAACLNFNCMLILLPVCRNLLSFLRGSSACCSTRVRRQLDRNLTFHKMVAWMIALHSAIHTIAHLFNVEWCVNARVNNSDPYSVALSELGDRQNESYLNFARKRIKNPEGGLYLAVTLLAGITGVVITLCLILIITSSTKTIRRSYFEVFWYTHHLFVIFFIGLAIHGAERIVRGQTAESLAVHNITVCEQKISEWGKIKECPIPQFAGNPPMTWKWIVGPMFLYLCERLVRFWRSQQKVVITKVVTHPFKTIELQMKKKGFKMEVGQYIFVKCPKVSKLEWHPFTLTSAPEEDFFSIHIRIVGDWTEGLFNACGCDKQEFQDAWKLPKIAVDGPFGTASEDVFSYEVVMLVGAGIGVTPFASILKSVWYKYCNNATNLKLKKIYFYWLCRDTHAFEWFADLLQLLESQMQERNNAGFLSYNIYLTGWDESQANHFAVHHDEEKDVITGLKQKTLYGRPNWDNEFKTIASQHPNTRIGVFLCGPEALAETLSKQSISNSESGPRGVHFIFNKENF
Test [19] deals with NADPH oxidase 4 (Homo sapiens) (UniProt Q9NPH5). Put plainly: NOX4-dependent H2O2 signal modulators, primary screen, NOX inhibitor project, cell-based, HEK293-NOX4, tetracycline-induced, Amplex Red fluorescence (AID 1160). The settings on record: 45 min, higher = more signal, called active from +8 up or from −8 down.
NADPH oxidase 4 (Homo sapiens), sequence (Q9NPH5 whole entry, looked up): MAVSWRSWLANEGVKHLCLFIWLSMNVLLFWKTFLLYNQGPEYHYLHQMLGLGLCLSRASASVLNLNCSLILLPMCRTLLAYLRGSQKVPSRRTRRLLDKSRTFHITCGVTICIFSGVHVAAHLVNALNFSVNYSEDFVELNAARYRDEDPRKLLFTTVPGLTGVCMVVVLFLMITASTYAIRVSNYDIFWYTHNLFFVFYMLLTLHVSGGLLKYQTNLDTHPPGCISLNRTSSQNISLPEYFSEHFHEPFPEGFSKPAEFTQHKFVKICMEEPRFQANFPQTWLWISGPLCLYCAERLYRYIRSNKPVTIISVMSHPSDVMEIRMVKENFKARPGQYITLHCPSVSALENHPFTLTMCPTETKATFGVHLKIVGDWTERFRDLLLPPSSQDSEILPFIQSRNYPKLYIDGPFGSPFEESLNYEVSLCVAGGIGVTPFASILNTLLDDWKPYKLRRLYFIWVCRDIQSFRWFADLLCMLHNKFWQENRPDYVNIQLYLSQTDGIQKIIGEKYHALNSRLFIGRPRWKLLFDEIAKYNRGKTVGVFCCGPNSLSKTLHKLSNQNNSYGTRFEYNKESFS
Test [20] has as its target NADPH oxidase 5 (Homo sapiens) (UniProt Q96PH1). As to the kind of experiment: NOX5-dependent H2O2 signal modulators, primary screen, NOX inhibitor project, cell-based, HEK293-NOX5, Amplex Red fluorescence (AID 1161). Conditions: HEK293-NOX5, ionomycin, 45 min, higher = more signal.

Active and inactive are the calls of the source. Unless noted, how the calls were made is not given here.

NADPH oxidase 5 (Homo sapiens), sequence (Q96PH1 whole entry, looked up): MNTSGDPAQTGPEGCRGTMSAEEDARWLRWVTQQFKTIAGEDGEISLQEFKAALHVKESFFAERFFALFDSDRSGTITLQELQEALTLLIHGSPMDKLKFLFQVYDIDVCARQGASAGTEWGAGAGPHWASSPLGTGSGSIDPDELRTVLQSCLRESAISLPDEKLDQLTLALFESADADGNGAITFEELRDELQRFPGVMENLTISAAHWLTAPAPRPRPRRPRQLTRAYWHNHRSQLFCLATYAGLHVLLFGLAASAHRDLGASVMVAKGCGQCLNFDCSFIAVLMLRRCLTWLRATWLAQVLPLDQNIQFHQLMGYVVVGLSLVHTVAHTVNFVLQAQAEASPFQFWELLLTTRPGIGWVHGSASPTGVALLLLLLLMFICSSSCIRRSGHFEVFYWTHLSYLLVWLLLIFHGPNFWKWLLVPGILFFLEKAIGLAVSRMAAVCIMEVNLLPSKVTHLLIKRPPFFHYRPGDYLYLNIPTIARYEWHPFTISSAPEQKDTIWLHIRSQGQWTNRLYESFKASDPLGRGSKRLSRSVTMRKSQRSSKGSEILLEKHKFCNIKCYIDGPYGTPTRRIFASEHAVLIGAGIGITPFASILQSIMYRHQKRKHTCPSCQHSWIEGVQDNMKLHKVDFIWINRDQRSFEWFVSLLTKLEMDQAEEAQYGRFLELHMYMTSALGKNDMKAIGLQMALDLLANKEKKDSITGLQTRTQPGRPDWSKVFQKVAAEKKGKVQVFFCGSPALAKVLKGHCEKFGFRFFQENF
Streptavidin (Streptomyces avidinii), sequence (P22629 whole entry, looked up): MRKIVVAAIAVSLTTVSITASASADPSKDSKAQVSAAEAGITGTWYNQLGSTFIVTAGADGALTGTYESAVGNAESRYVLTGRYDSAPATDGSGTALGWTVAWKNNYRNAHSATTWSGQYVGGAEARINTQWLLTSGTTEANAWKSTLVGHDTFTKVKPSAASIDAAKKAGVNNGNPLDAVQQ

`CN(C)CCCCNC(=O)[C@@H]1C[C@@H]2C(=O)N[C@@H](Cc3ccccc3)C(=O)N2[C@@H]1c1cccc(OCCO)c1`: the composite z-score in test [1] is 1.2; in test [6], -0.351; in test [7] it was 0.0543; with Torsin-1A (Homo sapiens) [8], 0.75; with Torsin-1A (Homo sapiens) [9], 1.54; in [10], 1.55. In addition, in [12], the composite z-score amounted to 0.243. Also, the z-score in test [2] is -1.6 (inactive); in test [3], -0.133 (inactive); in test [4], 0.431 (inactive); in [5] it was -0.903 (inactive); in test [11] it was 2.93 (inactive); in [13], 7.44 (inactive). The z-score in test [14] was -0.16 (inactive); in test [15], -1.84 (inactive); in [16], -1.29 (inactive); in test [17] it was 0.602; in [18], 0.767 (inactive); in test [19], 0.74 (inactive). The same compound returned a z-score in [20] of 1.55.

For the compound `C=C(CCCC)/C(=C/C[C@@H](OC(=O)c1ccncc1)c1ccccc1OCCO)c1cnc2ccccc2c1`, the composite z-score in test [1] is 0.944; in test [6] it was 1.16; in test [7] it was 0.11; with Torsin-1A (Homo sapiens) [8], 0.49; in the test with Torsin-1A (Homo sapiens) [9] it was -0.239; in [10], 2.17. The composite z-score in test [12] is 0.541. Further, the z-score was -2.5 (inactive) in test [2]; 0.207 (inactive) in test [3]; 10.3 (active) in test [4]; 0.689 (inactive) in test [5]; -0.209 (inactive) in [11]; 20.2 (active) in test [13]. Moreover, the z-score was 4.55 (inactive) in [14]; 1.58 (inactive) in test [15]; 1.12 (inactive) in test [16]; 0.759 in [17]; -0.852 (inactive) in test [18]; 0.474 (inactive) in test [19]. The compound further displayed a z-score in test [20] of -0.524.

Turning to `CCOC(=O)c1ccc(NC(=O)O[C@H]2[C@H](OC(=O)Nc3ccc4c(c3)OCO4)[C@H](OC(=O)Nc3ccc4c(c3)OCO4)[C@@H](OC)O[C@@H]2CO)cc1`, the composite z-score in test [1] turned out to be 0.662; in test [6] it was 0.245; in [7], 0.386; with Torsin-1A (Homo sapiens) [8], 0.807; with Torsin-1A (Homo sapiens) [9] it was 0.505; in [10], 1.76. Besides, the composite z-score in [12] turned out to be 0.408. The z-score in test [2] was -2.23 (inactive); in test [3], 1.55 (inactive); in test [4], 0.0918 (inactive); in test [5], -0.195 (inactive); in [11], -0.351 (inactive); in test [13] it was 23.4 (active). Further, the z-score in test [14] is 6.99 (inactive); in [15], 0.726 (inactive); in test [16], 1.55 (inactive); in test [17] it was -0.535; in test [18], -0.984 (inactive); in test [19], -0.54 (inactive). The z-score in test [20] is -1.28.

With `O=C1C=C(c2ccccc2)C(=O)c2ccc([C@H]3Oc4ccccc4S(=O)(=O)N4CCC[C@@H]34)cc21`, the composite z-score is 0.34 in test [1]; -0.309 in test [6]; -0.258 in test [7]; 0.0359 in the test with Torsin-1A (Homo sapiens) [8]; 1.97 in the test with Torsin-1A (Homo sapiens) [9]; 0.222 in [10]. Also, in test [12], the composite z-score is -0.08. Besides, the z-score in test [2] was -6.42 (inactive); in test [3], 0.016 (inactive); in test [4], 9.47 (active); in test [5], 33 (active); in test [11], 0.864 (inactive); in test [13], 2.45 (inactive). For the same compound, the z-score in test [14] is 0.0567 (inactive); in [15], -0.37 (inactive); in test [16], -0.236 (inactive); in test [17], 0.208; in test [18] it was 0.398 (inactive); in test [19], -5.41 (inactive). The compound further showed a z-score in test [20] of -6.41.

On to `C=C(C(=O)CC[C@@H](OC(C)=O)c1ccc(CO)o1)C(C)C`, for which the composite z-score was 0.911 in test [1]; 0.0155 in test [6]; -0.0427 in test [7]; -0.427 with Torsin-1A (Homo sapiens) [8]; -0.0059 with Torsin-1A (Homo sapiens) [9]; 1.91 in test [10]. The composite z-score in test [12] was -0.007. Further, the z-score is 1.18 (inactive) in test [2]; -0.947 (inactive) in [3]; 0.275 (inactive) in [4]; 2.17 (inactive) in test [5]; -0.167 (inactive) in [11]; 1.21 (inactive) in test [13]. For the same compound, the z-score in test [14] was 0.0112 (inactive); in test [15], 0.493 (inactive); in test [16], -0.0113 (inactive); in test [17] it was -0.0282; in test [18], -0.354 (inactive); in test [19] it was 0.261 (inactive). Moreover, the z-score in [20] was found to be 0.483.

(Values after PubChem BioAssay.)
